# Experimental data: PubChem BioAssay (NCATS)
# Results filed as inconclusive are left out. Entries that show only a call come without a potency. A number with no mark means an inactive call. The source made the active and inactive calls. The call rests on the fitted dose curve; in most records, active means well fitted curve in the direction sought with a large enough effect; inconclusive means small, poorly fitted or top-dose-only effect, or another doubt; inactive means no such curve, though single readings can be large; an effect the other way counts as inactive or inconclusive.
# Legend:
# [1] = Confirmatory screen GU Rhodamine qHTS for Zika virus inhibitors qHTS (AID 1347157); further: potency means the concentration at half of the fitted maximal effect; nearly all actives have a fitted effect of over 70% in size
# How it was run: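 Noncovalent NS2B hydrophilic domain/NS3 protease complex (25 nM final) in 10 mM Tris-HCl pH 8.0, 0.01% Tween 20, preincubated 15 min with compounds (up to 114 microM), then 1.5 microM Rhodamine110 substrate. Fluorescence change over 15 min fitted to 4-parameter Hill.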
# [2] = ZIKV-mCherry secondary qHTS for Zika virus inhibitors (AID 1347158); further: top concentration of the series differs between compounds
# How it was run: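 Vero, 5,000 cells/well, o/n 37 °C; cpd pin-transferred in DMSO; ZIKV-mCherry MOI 1, 48-72 h 37 °C; 32% PFA stock fix, Hoechst; imaged 10x DAPI/mCherry; mCherry+ threshold 450 RFU; % infection.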
# [3] = test system: Zika virus NS2B-NS3 protease (unlinked complex); test: Primary screen GU Rhodamine qHTS for Zika virus inhibitors: Unlinked NS2B-NS3 protease assay (AID 1347159); further: nearly all actives have a fitted effect of over 60% in size; further: potency means the concentration at half of the fitted maximal effect
# How it was run: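 Compounds, tested up to 114 microM, were incubated for 15 minutes with 25 nM unlinked NS2B-NS3 protease at pH 8.0. Cleavage of 1.5 microM Rhodamine110 substrate was then followed by fluorescence for 15 minutes.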
# [4] = test system: Zika virus NS2B-NS3 protease (linked construct); test: Primary screen NINDS Rhodamine qHTS for Zika virus inhibitors (AID 1347160); further: nearly all actives have a fitted effect of over 55% in size; further: potency means the concentration at half of the fitted maximal effect
# How it was run: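 Percent inhibition, normalized to uninhibited and enzyme-free controls, is fitted to a 4-parameter Hill equation. Fluorescence change comes from a 15-min cleavage of 1.5 microM bis-peptide Rhodamine110 substrate by 25 nM linked NS2B-NS3 at room temperature.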
# [5] = Confirmatory screen NINDS Rhodamine qHTS for Zika virus inhibitors (AID 1347161); further: potency means the concentration at half of the fitted maximal effect; nearly all actives have a fitted effect of over 60% in size
# How it was run: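 Kinetic fluorescence (Ex 480 nm, Em 540 nm) over 15 min with 1.5 microM Rhodamine110 peptide and 25 nM linked protease.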
# [6] = test system: Zika virus NS2B-NS3 protease (linked); test: 384 well plate NINDS AMC confirmatory qHTS for Zika virus inhibitors (AID 1347163);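 further: fluorescence of AMC released from Ac-VKTGKR-AMC peptide cleaved by the protease; top concentration of the series differs between compounds; nearly all actives have a fitted effect of over 50% in size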
# How it was run: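 Linked NS2B-NS3 protease (final 5 nM, 30 nM or 60 nM) was preincubated with compounds (final up to 1 mM) for ~15 minutes. Ac-VKTGKR-AMC substrate (final 30 microM) then reacted for 25 minutes at room temperature in the dark. Fluorescence (ex 355/em 460 nm) was normalized to no-enzyme and no-inhibitor controls.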
# [7] = test system: Zika virus NS2B-NS3 protease (linked construct); test: 384 well plate NINDS Rhodamine confirmatory qHTS for Zika virus inhibitors (AID 1347164);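 further: fluorescence from protease cleavage of Ac-LKRR-rhodamine 110 substrate; potency means the concentration at half of the fitted maximal effect; nearly all actives have a fitted effect of over 65% in size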
# How it was run: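 Fluorescence at 485/538 nm was measured 25 minutes after adding 10 microM Ac-LKRR-Rd substrate, in the dark at room temperature. The protease (5, 30 or 60 nM final) had been preincubated ~15 minutes with compound; aprotinin as control.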
# [8] = Vero cells viability qHTS for Zika virus inhibitors (AID 1347167)
# How it was run: (§1)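 Cells seeded at 2.5 x 10^5 cells/mL in DMEM with 4% FBS and attached overnight at 37 degrees C, then exposed to compound for 24 to 48 hours. Viability read as ATP content by CellTiter Glo luminescence.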
# [9] = HepG2 cells viability qHTS for Zika virus inhibitors (AID 1347168)
# How it was run: as §1
# [10] = Tertiary RLuc qRT-PCR qHTS assay for Zika virus inhibitors (AID 1347169); further: nearly all actives have a fitted effect of over 55% in size; further: potency means the concentration at half of the fitted maximal effect; on activity change, negative = inhibition: top concentration of the series differs between compounds
# How it was run: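 Orthogonal cell-based readout: luminescence measured 1-1.5 hrs after adding live-cell Renilla substrate to Vero cells that had been infected with ZIKV-RLuc (MOI 1-2) post-compound, incubated 48-72 hrs at 37 degrees C.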
# [11] = test system: Zika virus NS2B-NS3 protease; test: Primary screen GU AMC qHTS for Zika virus inhibitors (AID 1347154); further: nearly all actives have a fitted effect of over 70% in size
# How it was run: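 Unlinked Zika NS2B hydrophilic domain–NS3 protease complex at 25 nM in 10 mM Tris-HCl pH 8.0, 0.01% Tween 20, with an AMC peptide substrate. Fluorescence change (340/450 nm) over 15 min at room temperature, normalized to controls, fitted to 4-parameter Hill.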
# [12] = test system: Zika virus NS2B-NS3 protease (linked construct); test: Confirmatory screen NINDS AMC qHTS for Zika virus inhibitors (AID 1347152); further: top concentration of the series differs between compounds; nearly all actives have a fitted effect of over 70% in size
# How it was run: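 IC50s from 4-parameter Hill fits of percent inhibition, based on AMC fluorescence gain (340/450 nm) over 15 min with 10 microM Bz-Nle-KRR-AMC. Enzyme: 1 nM linked NS2B-NS3 in Tris-HCl pH 8.0; 15-min compound preincubation.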
# [13] = test system: Zika virus NS2B-NS3 protease (unlinked complex); test: Confirmatory screen GU AMC qHTS for Zika virus inhibitors (AID 1347153); further: nearly all actives have a fitted effect of over 70% in size
# How it was run: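 Unlinked enzyme 25 nM, Tris pH 8.0/0.01% Tween 20; cpd 15 min RT, dark; + AMC substrate 10 µM (Km 18.3 µM); 340/450 nm read at t0 and 15 min; % inhibition → 4-param fit.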
compound,measurement,setting,value
O=C(Nc1ccc(S(=O)(=O)Nc2nccs2)cc1)C(c1ccccc1)c1ccccc1,Potency,[1],6.98 µM (active)
same,Potency,[2],inactive
same,Potency,[3],6.31 µM (active)
same,Potency,[4],7.08 µM (active)
same,Potency,[5],4.41 µM (active)
same,Potency,[6],inactive
same,Potency,[7],50.1 µM (active)
same,outcome,[8],inactive
same,outcome,[9],inactive
same,Potency,[10],20.8 µM (active)
CC1OC(OC2C(CO)OC(OCC3OC(OC(=O)C45CCC(C)(C)CC4C4=CCC6C7(C)CCC(OC8OC(CO)C(O)C(OC9OC(CO)C(O)C(O)C9O)C8O)C(C)(C)C7CCC6(C)C4(C)CC5)C(O)C(O)C3O)C(O)C2O)C(O)C(O)C1OC1OC(CO)C(O)C(O)C1O (stereo unspecified),"activity change, negative = inhibition",[3],10.6% [at 19.1 µM]
CC(C)[N+]1(C)C2CCC1CC(OC(=O)C(CO)c1ccccc1)C2 (stereo unspecified),Potency,[11],inactive
same,Potency,[3],inactive
same,Potency,[4],inactive
N#CC(c1ccnc(OCc2ccc(CN3CCOCC3)cc2)n1)c1nc2ccccc2s1 (stereo unspecified),Potency,[12],inactive
same,Potency,[13],inactive
same,Potency,[1],31.2 µM (active)
same,Potency,[3],3.98 µM (active)
same,Potency,[4],7.94 µM (active)
same,Potency,[5],31.2 µM (active)
same,Potency,[7],5.01 µM (active)
same,outcome,[8],inactive
same,outcome,[9],inactive
C=C[C@H]1[C@H](O[C@@H]2O[C@H](CO)[C@@H](O)[C@H](O)[C@H]2O)OC=C(C(=O)OC)[C@H]1CCOC(=O)c1cc(O)c(O)c(O)c1,Potency,[12],inactive
same,Potency,[3],15.8 µM (active)
same,Potency,[4],8.91 µM (active)
same,Potency,[5],10.8 µM (active)
same,outcome,[8],inactive
same,outcome,[9],inactive
same,Potency,[10],inactive
CCC(C(=O)O)c1ccc(N2Cc3ccccc3C2=O)cc1 (stereo unspecified),Potency,[11],inactive
OC/C=C/C=C/[C@H]1Cc2cc(O)cc(O)c2O1,Potency,[1],22.1 µM (active)
same,Potency,[3],39.8 µM (active)
same,Potency,[4],inactive
same,Potency,[5],27.8 µM (active)
same,Potency,[10],inactive
